# This is a sample that favours compounds with a hit; in the whole collection about 10% have one here.
# BAZ2B inh = BAZ2B (human) inhibition; Potency, µM (top dose mostly 114 µM), without a hit: at the top dose activity change, negative = inhibition, hits mostly inhibitors; actives 4.4% (n = 360,000); Q9UIF8; AID 504333; AlphaScreen BAZ2B-H3K14Ac peptide displacement; note: % is set by controls: 0 for no effect and ±100 for the full control effect; nearly all actives have a fitted effect of over 60% in size
#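 Inhibition is scored as reduced AlphaScreen emission. The BAZ2B/b-H3(5-23)K14Ac complex (50 nM each) in PBS pH 7.4, 0.01% Tween-20 meets compound (up to 110 uM) for 30 min at RT before bead addition.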
# HP1b chromo inh = blocks HP1-beta chromodomain binding to methylated histone tails; P83916; AlphaScreen HP1-beta / biotin-H3K9me3 peptide binding; Potency, µM (top dose mostly 114 µM), inactives show at the highest dose activity change, negative = inhibition, actives largely listed as inhibitors; actives 0.56% (n = 390,000); AID 540317; note: nearly all actives have a fitted effect of over 70% in size
#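 HP1-beta protein (50 nM final) preincubated 30 min at room temperature with biotinylated H3(1-18)K9me3 peptide (50 nM) in PBS pH 7.4, 0.01% Tween-20, then compound added for 30 min. AlphaScreen streptavidin donor/nickel chelate acceptor beads (10 ug/mL final), 30 min dark, luminescence read.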
# JMJD2A Tudor = JMJD2A Tudor domain (human) inhibition | O75164 | AlphaScreen JMJD2A-Tudor / H3K4me3 peptide binding | Potency, µM (doses to about 114 µM), inactives show at the highest dose activity change, negative = inhibition, usual class: inhibitors | actives 4.4% (n = 390,000) | AID 504339; note: % is set by controls: 0 for no effect and ±100 for the full control effect; nearly all actives have a fitted effect of over 50% in size
# G9a inh = blocks human histone lysine methyltransferase G9a; G9a H3K9 monomethylation, AlphaScreen, 2 h; Potency, µM (top dose mostly 102 µM), inactives show top-dose activity, negative = inhibition, actives largely listed as inhibitors; actives 8.8% (n = 350,000); note: % is set by controls: 0 for no effect and ±100 for the full control effect; nearly all actives have a fitted effect of over 75% in size
#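 Compounds were preincubated with 20 nM G9a for 15 min, after which biotinylated H3K9 peptide (500 nM) and SAM (20 uM) started a 2 h room-temperature reaction. Monomethylated product was quantified by antibody-based AlphaScreen chemiluminescence.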
# GLS inhibitor = inhibitors of human glutaminase (GLS); O94925; GLS enzymatic activity, qHTS titration; Potency, µM (doses to about 45.5 µM), without a hit: at the highest dose activity change, negative = inhibition, usual class: inhibitors; actives 0.21% (n = 410,000); note: % is set by controls: 0 for no effect and ±100 for the full control effect
#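 Enzyme dispensed in phosphate buffer (45 mM, pH 8.2, 0.02% Tween-20), compounds pinned in, then 1 mM L-glutamine solution and the glutamate oxidase–HRP–Amplex Red mix added; fluorescence read immediately and again after 30 min at room temperature.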
# Active calls of the source: *; ? = inconclusive; / = no result given; [ ] = remark or other dose. Calls come from the whole dose curve; as a rule, active = well fitted curve in the direction sought with a large enough effect; inconclusive = small, poorly fitted or top-dose-only effect, or another doubt; inactive = no such curve, though single readings can be large; an effect the other way counts as inactive or inconclusive. Potency is the fitted concentration of half-maximal effect.
SMILES,BAZ2B inh,HP1b chromo inh,JMJD2A Tudor,G9a inh,GLS inhibitor
Cc1ccc(S(=O)(=O)CCC(=O)OC(C)C(=O)N2CCc3ccccc32)cc1 (centres undefined),5.4%,23.0%,-19.3%,17.1%[0.501 µM],-3.0%
COc1ccccc1CNCC(=O)N1CC(=O)Nc2ccccc21,50.1µM*,-8.3%,20µM*,10µM*,8.4%
Cc1cc2cc(C(c3nnnn3Cc3ccco3)N3CCc4ccccc4C3)c(=O)[nH]c2cc1C (centres undefined),44.7µM*,11.9%,-35.2%,?,1.1%
COCCCNS(=O)(=O)c1ccc2[nH]c3c(c2c1)CCCCC3,?,-10.5%,?,?,8.0%
Cn1cnnc1SCC(=O)c1cc2ccccc2o1,-39.0%,61.6%,-8.5%,?,2.2%
Cc1ccc(S(=O)(=O)NN2C(=O)/C(=C/c3cccc(F)c3)SC2=S)cc1,?,2.4%,-32.0%,20.1%[0.501 µM],1.4%
CC(C)N1CCN(S(=O)(=O)c2ccccc2)CC1,?,?,28.2µM*,22.4µM*,-4.5%
COc1ccccc1/C=C/c1nc2ccccc2n1C(C)C,149.6%,205.0%,120.1%,101.6%[59 µM],-0.8%
O=C(c1cc(N2C(=O)C3C4CCC(C4)C3C2=O)ccc1Cl)N1CCN(c2ccc(F)cc2)CC1 (centres undefined),-11.8%,0.0%,-26.9%,?,12.7%
CC(C)C[C@H]1CN(CCCC[C@H]2CNC(=O)C(=O)N2CCc2ccccc2)C(=O)C(=O)N1CCC1CCCCC1,/,/,/,/,6.5%
CC1(C(=O)NNC(=O)c2cccc([N+](=O)[O-])c2)CC1(Br)Br (centres undefined),-35.1%,85.4%,-22.8%,20µM*,23.5%
Cc1cc(NC(=O)CCC(=O)N(CC(=O)NC2CCCC2)Cc2ccc(F)cc2)no1,-6.1%,19.9%,23.3%,22.5%[12.7 µM],-5.9%
CCOC(=O)c1c(S(=O)(=O)NCC(=O)Nc2ccc(OC)cc2)c(C)n(C)c1C,-12.1%,11.1%[57 µM],-13.5%,-3.2%,-6.3%
Cc1ccc(C(=O)NC(C)C2CC3CCC2C3)c(C)c1 (centres undefined),2.7%,16.7%,14.3%,16.6%,0.0%
Cc1ccc(C(=O)/C=C/c2ccc(Br)cc2)o1,-5.8%,19.2%,-14.7%,37.1%[0.501 µM],5.2%
O=C(/C=C/c1ccccc1)OCCCCN=C1NS(=O)(=O)c2ccccc21,2.8%,-10.2%,28.2µM*,/,-0.2%
Cc1cc(-c2n[nH]c(=S)n2/N=C/C(Cl)=C/c2ccccc2)n[nH]1,?,-17.5%,56.2µM*,1.58µM*,-8.5%
CCOC(=O)C1(Cc2ccccc2C#N)CCCCC1=O (centres undefined),/,1.0%,-4.2%,/,2.1%
Cc1cc(-c2n[nH]c(=S)n2/N=C/c2sccc2C)n[nH]1,?,?,3.16µM*,1.26µM*,-19.6%
O=S(=O)(c1cccs1)N1CCN(c2ccc(O)cc2)CC1,-29.3%,-15.3%,-23.9%,35.5µM*,?
O=C(C[n+]1ccc(C(=O)N/N=C/c2ccc(OCc3ccccc3)cc2)cc1)c1ccccc1,5.0%,5.1%,-34.5%,?,18.1%
CCC(=O)OC1(C)C(=O)C=C2C=C(c3ccsc3)OC=C2C1=O (centres undefined),50.1µM*,?,28.2µM*,?,1.2%
COc1ccc(S(=O)(=O)NCCN2CCOCC2)cc1[N+](=O)[O-],-1.3%,-8.7%,-18.6%,50.1µM*,0.2%
